Shown are actives, neighbours in structure and some others; about 5.7% of the full set was active somewhere.
AHR act: AHR activators, primary screen, cell-based, luminescence, luciferase reporter, human. Aryl hydrocarbon receptor (Homo sapiens), P35869. AHR-responsive luciferase reporter cells. activation, % at 5 µM. 320,000 tested, 2.5% active. AID 2796, 2010; in the data active means activation above about 47%;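 further: 0% = vehicle wells and 100% = reference agonist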
ssDAF-12 act: S. stercoralis DAF-12 nuclear receptor activators, primary screen, cell-based, luminescence, HEK293, GRIP1 co-expression, lit1-tk-luc. AID 652126, 2013. HEK293 ssDAF-12/GRIP1 lit1-tk-luc reporter; % of 3 µM dafachronic acid response. 370,000 tested, 1% active. Nuclear hormone receptor DAF-12 (Strongyloides stercoralis). activation, % at 6.8 µM;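 active means activation above the mean over all tested compounds plus 3 SD, cut at about 0.9% in these data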;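 further: 0% = DMSO-only wells and 100% = 3 µM delta7-dafachronic acid wells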
DAX1 inh-1: DAX1 (NR0B1) inhibitors, primary screen, cell-based, HEK293, Gal4-DAX1, luciferase luminescence; HEK293 Gal4-DAX1 luciferase reporter; inhibition, % at 6.75 µM; 340,000 tested, 0.99% active; AID 504766, 2011;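 active means inhibition above the mean over all tested compounds plus 3 SD, cut at about 4.2% in these data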;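 further: 0% = DAX1-transfected cells with DMSO and 100% = empty-vector control cells with DMSO; inhibition shows as a rise in luminescence from relieved DAX1 repression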
Target sequence (P51843 207-470 limits assumed): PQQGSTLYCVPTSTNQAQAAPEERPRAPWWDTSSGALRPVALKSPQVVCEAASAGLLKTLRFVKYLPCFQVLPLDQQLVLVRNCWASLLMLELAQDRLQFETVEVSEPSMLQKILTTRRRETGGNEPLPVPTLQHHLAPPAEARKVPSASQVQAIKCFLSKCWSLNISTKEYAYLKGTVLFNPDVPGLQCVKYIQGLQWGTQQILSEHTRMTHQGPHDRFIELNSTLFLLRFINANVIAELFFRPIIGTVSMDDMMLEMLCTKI
hgDAF12 agonist: H. glycines DAF-12 receptor agonists, primary screen, cell-based, luminescence, HEK293, GAL4 fusion, UAS-luciferase. Nuclear hormone receptor DAF-12 (Heterodera glycines), GAL4 fusion. HEK293 GAL4-hgDAF12 UAS-luciferase reporter, agonist luminescence; normalized to butyrate control. activation, % at 6.8 µM. 370,000 tested, 1.8% active;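 active means activation above a cutoff set at the mean of all screened compounds plus 3 SD, cut at about 10% in these data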;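 further: 0% = DMSO wells and 100% = sodium butyrate wells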
hcDAF-12 act: H. contortus DAF-12 nuclear receptor activators, primary screen, cell-based, luminescence, HEK293, lit1-tk-luc reporter; HEK293 hcDAF-12 lit1-tk-luc reporter; 0% DMSO, 100% Δ7-dafachronic acid; activation, % at 6.8 µM; 370,000 tested, 1.4% active; AID 652067, 2013;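 active means activation above the mean of all tested compounds plus 3 SD, cut at about 5.5% in these data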;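 further: 100% = response to 3 µM Δ7-dafachronic acid high control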
DAX1 inh-2: DAX1 (NR0B1) inhibitors on StAR promoter, primary screen, cell-based, luminescence, SF-1 (NR5A1), full-length DAX-1 | HEK293T StAR-luciferase reporter, SF-1/DAX-1 repression relief | inhibition, % at 6.8 µM | 370,000 tested, 1.1% active | AID 652010, 2013;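 active means inhibition above the mean over all tested compounds plus 3 SD, cut at about 3.6% in these data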;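 further: 0% = DAX-1 cells with DMSO and 100% = cells lacking DAX-1 with DMSO; higher inhibition means more luminescence from relief of DAX-1 repression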
DAX1 conf: DAX1 (NR0B1) inhibitors relieving SF-1 repression, confirmation, cell-based, luminescence, HEK293T, full-length DAX-1, SF-1 activated StAR promoter; shares compounds with DAX1 inh-2; HEK293T StAR-promoter luciferase reporter, SF-1/DAX-1 repression; inhibition, % at 6.8 µM; 2,400 tested, 87% active;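 active means inhibition above the average of every tested compound plus 3 SD, cut at about 3.8% in these data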;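 further: 0% = DAX-1 cells with DMSO and 100% = no DAX-1 control cells with DMSO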
Target sequence (P51843 whole entry, looked up): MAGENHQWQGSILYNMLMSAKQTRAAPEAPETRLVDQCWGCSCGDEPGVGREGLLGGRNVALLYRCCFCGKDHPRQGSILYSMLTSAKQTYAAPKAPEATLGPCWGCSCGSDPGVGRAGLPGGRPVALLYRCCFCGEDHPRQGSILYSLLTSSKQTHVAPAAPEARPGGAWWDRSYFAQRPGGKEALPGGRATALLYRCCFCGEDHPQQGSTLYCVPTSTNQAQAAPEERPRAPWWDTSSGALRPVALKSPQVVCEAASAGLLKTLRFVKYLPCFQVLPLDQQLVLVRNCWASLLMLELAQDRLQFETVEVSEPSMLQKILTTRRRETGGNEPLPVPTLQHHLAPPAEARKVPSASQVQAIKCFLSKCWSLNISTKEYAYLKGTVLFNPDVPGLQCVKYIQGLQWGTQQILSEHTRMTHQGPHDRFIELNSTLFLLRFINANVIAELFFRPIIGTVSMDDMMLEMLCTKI
SF1 AF2mut Luc: StAR reporter signal changes without DAX1, counter-screen for DAX1 inhibitor project, cell-based, luminescence, AF-2 mutant SF-1, transactivation; 2,400 tested, 78% active; HEK293 StAR-luciferase, SF-1 AF2 mutant; shares compounds with DAX1 inh-2; inhibition, % at 6.8 µM;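 active means inhibition above the mean of all tested compounds plus 3 SD, cut at about 3% in these data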;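 further: 0% = DAX-1 transfected cells with DMSO and 100% = cells without DAX-1 with DMSO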
LXR ag: LXR agonists, Gal4 luciferase reporter, confirmation, counter-screen for hcDAF-12 agonist project, cell-based, luminescence, HEK293, H. contortus campaign. shares compounds with hcDAF-12 act. 3,400 tested, under 10 active. AID 743027, 2013. activation, % at 6.8 µM. HEK293 Gal4-LXR tk-luc reporter, 24 h; normalized: DMSO 0%, positive control 100%;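 active means mean percent activation of the reporter above a cutoff set as the average over tested compounds plus their standard deviation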
hcDAF12 ag: H. contortus DAF-12 receptor agonists, confirmation, cell-based, luminescence, HEK293, lit1-tk-luc, triplicate; shares compounds with hcDAF-12 act; HEK293 hcDAF-12 lit1-tk-luc reporter; % of Δ7-dafachronic acid response; activation, % at 6.8 µM; 3,400 tested, 61% active; AID 743032, 2013;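 active means mean activation across triplicate tests above the threshold derived from the earlier primary screen, cut at about 5.5% in these data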;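 further: 0% = DMSO only wells and 100% = 3 µM Δ7-dafachronic acid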
hgDAF12 conf: H. glycines DAF-12 receptor agonists, confirmation, cell-based, luminescence, HEK293, GAL4-LBD fusion; shares compounds with hgDAF12 agonist; HEK293 GAL4-hgDAF12 luciferase reporter, agonist mode; percent of butyrate response; activation, % at 6.8 µM; 3,300 tested, 80% active;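 active means mean activation over triplicate wells above the hit cutoff derived from the earlier primary screen, cut at about 11% in these data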;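 further: 0% = DMSO low control and 100% = 2 mM sodium butyrate high control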
LXRb DAF12 ctr: LXR agonists, Gal4 luciferase reporter, confirmation, counter-screen for hgDAF-12 agonist project, cell-based, luminescence, HEK293, H. glycines campaign | 24 h | 3,300 tested, under 10 active | shares compounds with hgDAF12 agonist | activation, % at 6.8 µM;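 active means mean activation of the triplicate above a set limit carried over from the primary screen, none filed active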
An asterisk follows results filed as active; . = no result given.

SMILES	AHR act	ssDAF-12 act	DAX1 inh-1	hgDAF12 agonist	hcDAF-12 act	DAX1 inh-2	DAX1 conf	SF1 AF2mut Luc	hgDAF12 conf	LXRb DAF12 ctr	others
O=C(OCC(=O)N1CCc2ccccc2C1)c1c(F)cccc1Cl	-0.4	-0.1	1.5	15.6*	4.1	5.6*	10.3*	7.3*	17.9*	0.9
COc1ccc(Cc2nnc(SCC(=O)c3ccc4c(c3)NC(=O)CO4)o2)cc1	0.6	-1.3	0.4	-2.5	-2.9	0.5	.	.	.	.
Cc1ccc(-c2cn3cccc(C)c3n2)cc1	.	3.8*	0.5	14.8*	16.3*	9.2*	16.7*	7.9*	21.1*	1.0	LXR ag=2.0;hcDAF12 ag=16.8*
COc1ccc(-c2nnn(CC(=O)N(CC3CCCO3)C(C(=O)NC(C)(C)C)c3ccco3)n2)cc1OC (stereo not given)	4.1	-2.1	-0.2	-2.3	-2.0	0.2	.	.	.	.
c1ccc(-c2ncc3c(ccc4ccccc43)n2)cc1	42.9	3.6*	4.1	16.7*	23.4*	6.3*	12.1*	3.8*	16.9*	1.1
CC(C)CNS(=O)(=O)c1ccc(Br)cc1N1CCC[C@@H]1CO	.	-0.9	0.1	-0.9	-1.2	-1.6	.	.	.	.
NS(=O)(=O)c1cc(C(=O)OCC(=O)N2CCc3ccccc3C2)ccc1Cl	-0.2	-1.0	-0.5	-0.7	-0.8	-0.9	.	.	.	.
Cc1nc2nc(-c3ccccc3)cn2nc1C	2.5	0.1	3.2	13.7*	6.2*	4.8*	11.4*	5.1*	11.9*	0.8
Cc1ccc(NC(=O)COc2ccccc2C=O)cc1Cl	-3.4	0.7	0.4	20.1*	5.8*	4.5*	9.6*	5.4*	15.4*	0.8
CC1=CC(c2ccc(Cl)cc2)n2nc(NC(=O)c3ccccc3)nc2N1 (stereo not given)	1.9	-0.6	0.1	-0.8	0.4	0.1	.	.	.	.
Cc1ccc(C(=O)NCCCN2CCOCC2)c(Cl)c1	2.8	0.0	0.9	-0.2	0.1	0.5	.	.	.	.
COc1ccc(OC)c(C(=O)N2CCC(n3nccc3NC(=O)CC(C)C)CC2)c1	3.7	-1.1	0.6	1.8	-0.7	-0.4	.	.	.	.
CC1CCCCN1C(=O)Cn1c(=O)oc2cc(S(=O)(=O)N3CCCC3)ccc21 (stereo not given)	-0.9	-1.5	0.9	-1.3	0.3	-0.4	.	.	.	.
CC(C)c1nnc(NC(=O)c2ccc3c(c2)OCO3)s1	1.6	0.1	3.7	15.4*	9.6*	4.9*	11.7*	1.9	7.1	0.6	LXR ag=1.2;hcDAF12 ag=3.6
Cc1cnc2nc(-c3ccccc3)ccc2c1	.	1.0*	.	17.2*	6.8*	8.2*	10.9*	6.8*	19.1*	0.9	LXR ag=1.6;hcDAF12 ag=6.6*
Cc1ccc2nc(C3CCCCC3)c(Cc3cccc(F)c3)n2c1	.	-1.4	.	0.4	-3.1	0.2	.	.	.	.
Cn1nc(Cc2cccc3ccccc23)c(C#N)c1N	-0.1	-1.2	1.1	1.5	-2.2	0.4	.	.	.	.
COc1cc(/C=N/NC(=O)C2CCN(CC(O)COCc3ccccc3)CC2)ccc1O (stereo not given)	0.5	0.0	-1.0	0.7	1.7	-0.4	.	.	.	.
CC(NC(=O)c1ccc(F)cc1)c1ccccc1 (stereo not given)	-1.2	-1.3	0.0	-0.4	-0.1	0.2	.	.	.	.
O=C(c1cnn(-c2ccccc2)c1)c1ccccc1O	6.9	0.7	0.4	22.9*	7.9*	6.1*	13.2*	7.9*	19.5*	0.9	LXR ag=1.4;hcDAF12 ag=7.1*
CN1OC[C@@H]2CN[C@H](c3ccc(-c4cccc(F)c4)cc3)C[C@@H]21	.	0.1	4.0	13.4*	2.1	6.2*	6.3*	2.2	7.0	0.4
CCOC(=O)C(=C1Nc2ccccc2N1)n1c(-c2cccnc2)nc2ccccc21	.	-0.1	.	14.9*	2.5	5.1*	7.7*	4.4*	13.3*	0.6
CC(C)(C)C1CCN2CCC[C@](c3ccccc3)(C1)C2OCCCO (stereo not given in full)	.	-0.1	.	1.4	-1.8	1.7	.	.	.	.
COc1cccc(-c2c(C(=O)N/N=C(\C)c3ccco3)nnn2-c2nonc2N)c1	4.6	-1.0	1.5	-1.4	-1.2	-0.2	.	.	.	.
CCN(CC)c1ccc(N=Nc2nn(C)c(C)c2[N+](=O)[O-])cc1	2.3	1.2*	0.1	16.2*	3.9	4.7*	13.6*	5.2*	14.7*	0.8
COc1ccc(C(=O)c2oc3ccc(OC)cc3c2N)cc1	8.2	-0.6	2.8	20.7*	3.2	6.1*	12.2*	5.8*	14.8*	0.8
COc1cc(=O)[nH]c(SC(C)C(=O)Nc2ccc3ccccc3c2)n1 (stereo not given)	13.9	-0.3	0.1	0.3	2.6	-0.1	.	.	.	.
COc1ccc(-c2cc(=O)c3ccc(O)cc3o2)cc1	.	-1.0	2.6	16.5*	3.1	7.8*	10.2*	5.7*	14.0*	0.6
